MCF10A rereplic: DNA re-replication induction in MCF 10a cells | AID 624296 | MCF 10A DNA re-replication, Hoechst nuclear intensity, 48 h | Potency, µM (top dose mostly 46.1 µM), for inactives: at the highest dose activity, positive = re-replication, hits mostly activators | 350,000 compounds, 2.9% hits; note: potency is the fitted concentration of half-maximal effect; % of control where 0% means no effect; nearly all actives have a fitted effect of over 50% in size
IL-1B inflam inh: blocks inflammasome-driven IL-1 beta release | THP-1 LPS/ATP IL-1B secretion, AlphaLISA, 16 h; hits give low values | 360,000 compounds, 4.7% hits | activity change, % at 57.5 µM | AID 743279; in the data active = activity change below about -50%; inconclusive = mostly about -30% to -49%; note: % is set by controls: 0 for no effect and ±100 for the full control effect
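Secreted IL-1B measured by AlphaLISA bead assay after 16 h compound exposure of THP-1 cells; compounds (final up to 57.5 uM) added 1 h before LPS (250 ng/mL) and ATP (1.25 mM) stimulation; lower signal means less secretion.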
DT40 TDP1 no CPT: qHTS for Inhibitors of human tyrosyl-DNA phosphodiesterase 1 (TDP1): qHTS in cells in absence of CPT. DT40 Tdp1-/- hTDP1 cells, no CPT, ATP luminescence, 48 h. Potency, µM (titrated, usually from 46.2 µM), without a hit: at the highest dose activity change, negative = growth inhibition, hits mostly inhibitors. 420,000 compounds, 15% hits. AID 686978, 2013; note: potency is the fitted concentration of half-maximal effect; % is set by controls: 0 for no effect and ±100 for the full control effect; nearly all actives have a fitted effect of over 55% in size
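Chicken DT40 Tdp1-/- cells stably complemented with human TDP1 were seeded at 400 cells/well with DMSO in place of 20 nM camptothecin. After compound pinning, cells grew at least 48 hr at 37 °C; viability read by CellTiter-Glo luminescence.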
Chronic BCR inh: blocks chronic active B-cell receptor signaling. AID 493014. 340,000 compounds, 0.05% hits. Potency, µM (highest dose often 46.1 µM), inactives show at the highest dose activity change, negative = inhibition, most hits filed as inhibitors. ABC-DLBCL IkBa-CBG/CBR reporter, luminescence ratio, 4 h; active = well fitted inhibition curve with a large enough effect in the signal ratio, with a control signal flat, not every such curve was filed as active; inconclusive = small, poorly fitted or top-dose-only effect, or effect the other way, or a change in a side signal; the % refers to the signal ratio;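 note: potency is the fitted concentration of half-maximal effect; plate controls were basal doxycycline-induced cells for no effect and cells given 10 µM MG132 for full effect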
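TMD8 human ABC-DLBCL cells with doxycycline-inducible IκBα–green luciferase fusion and unfused red luciferase, in 0.5% FBS medium; compounds up to 46 uM, 4 h at 37C. Green/red luminescence ratio, filter-overlap corrected, fitted to concentration-response curves.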
TDP1 cell CPT: DT40-hTDP1 cell growth loss with CPT; chicken DT40 Tdp1-/-;hTDP1 cells + 20 nM CPT, ATP luminescence, 48 h; Potency, µM (doses to about 46.2 µM), for the others: top-dose activity change, negative = growth inhibition, most hits filed as inhibitors; 420,000 compounds, 12% hits; AID 686979; note: potency is the fitted concentration of half-maximal effect; % is set by controls: 0 for no effect and ±100 for the full control effect; nearly all actives have a fitted effect of over 55% in size
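Chicken DT40 Tdp1-/- cells stably complemented with human TDP1 were seeded at 400 cells/well in medium containing 20 nM camptothecin, exposed to pin-transferred compounds, and grown at 37 °C for at least 48 hr. Viability was read as ATP luminescence.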
SW480 rereplic: inducers of DNA re-replication in SW480 colon cancer cells. Potency, µM (doses to about 46.1 µM), inactives show at the highest dose re-replication activation, most hits filed as activators. AID 624297. 340,000 compounds, 1.8% hits. SW480 DNA re-replication, Hoechst DNA content imaging, 48 h; note: potency is the fitted concentration of half-maximal effect; % of control where 0% means no effect; nearly all actives have a fitted effect of over 55% in size
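Compounds, transferred as 23 nL by pin tool, were incubated with cells for 48 hr; DNA content per nucleus was then quantified by Hoechst staining and fluorescence plate imaging.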
Starred values were filed as active, the others as inactive; i = inactive; ? = inconclusive; nt = no result given; [ ] = remark or other dose. Compounds with a hit are over-represented: about 19% of the library has one in this group of screens. Unless noted, calls come from the whole dose curve; as a rule, active = well fitted curve in the direction sought with a large enough effect; inconclusive = small, poorly fitted or top-dose-only effect, or another doubt; inactive = no such curve, though single readings can be large; an effect the other way counts as inactive or inconclusive.

SMILES | MCF10A rereplic | IL-1B inflam inh | DT40 TDP1 no CPT | Chronic BCR inh | TDP1 cell CPT | SW480 rereplic
C/C(=N\NC(=O)c1cccnc1)c1ccc(C)c([N+](=O)[O-])c1 | -3% | -8 | -5% | ? | -5% | -20%
Cc1ccc2nc(N(CCCN(C)C)C(=O)c3sc4ccccc4c3Cl)sc2c1 | ? | -91* | 26µM* | -2% | 16µM* | -1%
CCOc1cc(C)nc(NCc2ccccc2)n1 | 12µM* | 16 | 21µM* | -4% | 23µM* | ?
Cc1[nH]n(-c2ccccc2)c(=O)c1/C=N/NC(=O)c1ccc(O)cc1O | 9% | 61 | 21µM* | ? | ? | ?
Cc1cc(-n2c(C)cc(C(=O)CCl)c2C)no1 | 3.3µM* | -102* | 0.92µM* | ? | 1.2µM* | ?
CCOC(=O)c1ccc(CN(Cc2ccc(OC)cc2)S(=O)(=O)c2cccc(C(F)(F)F)c2)cc1 | nt | nt | -27% | 12% | -20% | nt
CC(C)c1ccc(CNC(=O)CCc2ccccc2)cc1 | 1% | 19 | ? | 0% | -21% | 1%
CCOC(=O)c1ccc(NC(=O)c2nn(C)c3c2COc2ccccc2-3)cc1 | nt | nt | -5% | nt | ? | nt
O=C(O)c1cc2c(s1)-c1ccccc1OC2 | -16% | 10 | -22% | ? | -23% | 3%
Cc1nnc(NC(=O)CCC(=O)N2CCN(CCOc3cccc4ccccc34)CC2)s1 | 1% | 2 | 23µM* | ? | ? | -6%
CNc1nc(C23CC4CC(CC(C4)C2)C3)cs1 | ? | 53 | ? | -1% | ? | 13%
CN(C)CCNc1nccc(N2CCN(C)CC2)n1 | nt | nt | -10% | nt | 9% | nt
COc1ccc(Oc2nc(OC)cc(OC)n2)cc1 | 0% | 26 | -28% | -18% | -24% | 16%
NC(=O)/C=C\c1cn(-c2ccccc2)nc1-c1ccc2c(c1)OCCO2 | ? | -60* | ? | -16% | ? | 0%
COc1cc(/C=C/C(=O)OCC(=O)N(C)CC(=O)Nc2ccc(F)cc2)ccc1OC(F)F | 11% | 15 | -21% | -10% | 9% | 5%
CCOc1ccc(N/C(C)=C/C(=O)c2ccc3c(c2)OCCO3)cc1 | 3% | -77* | ? | 4% | -21% | -3%
COc1ccc(S(N)(=O)=O)cc1C(=O)OCC(=O)N1CCCC(C)C1 (centres undefined) | -1% | 3 | -4% | 5% | 0% | -17%
Nc1nc(NCc2ccc(F)cc2)c2[nH]cnc2n1 | nt | nt | -13% | nt | -3% | nt
CC(C)N(Cc1ccccc1)S(=O)(=O)c1cccs1 | 0% | 41 | 26µM* | 2% | -27% | 5%
CCC(C)Sc1cc(C)c(C#N)c2nc3ccccc3n12 (centres undefined) | ? | 5 | 16µM* | 4% | 18µM* | 14%
CCOC(=O)C1CCCN(Cc2ccccc2OCC)C1 (centres undefined) | -6% | 0 | -26% | 2% | -2% | -4%
O=C1CN(C(=O)c2ccc(S(=O)(=O)N3CCCCC3)cc2)C(c2ccc(F)cc2)c2cc(Br)ccc2N1 (centres undefined) | nt | nt | 21µM* | nt | 26µM* | nt
CCCCc1c(C)c(C#N)c2nc3ccccc3n2c1NCCN(C)C | 23µM* | 12 | ? | 11% | ? | ?
